The source of these data is PubChem BioAssay.

Values without a mark were called inactive. The source made the active and inactive calls.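 How the source made its calls: active means mean inhibition above 46.68%, the untreated control wells mean plus 3 SD; inactive means the rest.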

Nuclear receptor coactivator 1 (Homo sapiens), sequence (Q15788 whole entry, looked up, the tested form may be a part): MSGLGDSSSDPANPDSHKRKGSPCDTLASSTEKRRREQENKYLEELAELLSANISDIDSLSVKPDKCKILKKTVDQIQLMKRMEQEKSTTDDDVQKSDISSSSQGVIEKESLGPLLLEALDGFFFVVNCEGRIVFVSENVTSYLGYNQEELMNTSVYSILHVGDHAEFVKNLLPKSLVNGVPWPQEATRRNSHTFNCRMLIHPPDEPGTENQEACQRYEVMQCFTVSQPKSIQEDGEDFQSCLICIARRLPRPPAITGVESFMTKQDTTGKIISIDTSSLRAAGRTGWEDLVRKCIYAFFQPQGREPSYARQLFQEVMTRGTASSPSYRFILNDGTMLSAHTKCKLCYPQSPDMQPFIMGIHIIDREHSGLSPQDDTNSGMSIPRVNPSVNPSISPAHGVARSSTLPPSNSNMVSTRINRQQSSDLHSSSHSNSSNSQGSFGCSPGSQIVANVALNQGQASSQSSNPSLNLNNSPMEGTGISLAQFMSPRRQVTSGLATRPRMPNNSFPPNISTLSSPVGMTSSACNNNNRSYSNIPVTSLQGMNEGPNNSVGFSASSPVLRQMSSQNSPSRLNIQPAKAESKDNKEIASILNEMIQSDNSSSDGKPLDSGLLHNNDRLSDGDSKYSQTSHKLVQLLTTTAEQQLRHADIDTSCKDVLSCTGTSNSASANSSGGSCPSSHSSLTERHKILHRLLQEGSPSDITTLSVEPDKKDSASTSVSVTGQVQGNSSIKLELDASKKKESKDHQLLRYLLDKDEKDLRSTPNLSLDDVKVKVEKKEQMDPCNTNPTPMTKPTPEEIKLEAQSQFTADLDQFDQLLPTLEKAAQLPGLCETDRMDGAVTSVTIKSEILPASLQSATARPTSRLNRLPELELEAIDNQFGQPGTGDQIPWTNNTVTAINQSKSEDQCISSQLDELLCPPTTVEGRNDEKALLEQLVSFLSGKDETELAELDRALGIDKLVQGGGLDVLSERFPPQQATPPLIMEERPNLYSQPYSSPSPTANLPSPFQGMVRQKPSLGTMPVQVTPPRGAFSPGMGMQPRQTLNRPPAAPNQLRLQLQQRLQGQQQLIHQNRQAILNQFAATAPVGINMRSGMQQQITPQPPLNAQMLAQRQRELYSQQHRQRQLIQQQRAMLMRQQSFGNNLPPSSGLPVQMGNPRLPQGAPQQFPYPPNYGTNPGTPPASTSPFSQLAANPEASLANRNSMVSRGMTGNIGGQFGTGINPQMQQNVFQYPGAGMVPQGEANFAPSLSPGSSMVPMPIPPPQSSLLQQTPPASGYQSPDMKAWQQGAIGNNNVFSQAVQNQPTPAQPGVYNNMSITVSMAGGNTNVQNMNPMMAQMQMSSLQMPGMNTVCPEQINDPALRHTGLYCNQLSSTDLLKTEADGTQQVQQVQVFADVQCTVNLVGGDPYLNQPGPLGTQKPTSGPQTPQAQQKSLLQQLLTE

This test has as its target Nuclear receptor coactivator 1 (Homo sapiens) (UniProt Q15788). In words: NCOA1 GAL4-fusion reporter inhibition – cell-based, luminescence, quadruplicate, confirmation (AID 588820).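 Further: 0% = DMSO wells and 100% = gossypol 36 µM treated wells.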 Particulars: HEK293 GAL4-SRC1 luciferase reporter, at 3.6 µM, active compounds read high. (In general: Reporter assays use an easily measured gene product as a stand-in for the process of interest.)
For the compound `Cc1ccc(/C=C/c2ccc(N(C)C)cc2)[n+](C)c1`, the inhibition is 11.4%.

Consider `CCCCCCCC[n+]1cccc2c3ccccc3ccc21`, for which the inhibition was 59.1% (active).

With `N=c1c2c(-c3ccccc3)c(-c3ccccc3)n(Cc3ccccc3)c2ncn1CCO`, the inhibition is 39.8%.

For `COc1ccc(Nc2ncnc3ccc(Br)cc23)c(OC)c1`, the inhibition is 68.4% (active).

Take `O=C(N/N=C/c1sc(N2CCOCC2)nc1-c1ccccc1)c1cccc(S(=O)(=O)N2CCOCC2)c1`: the inhibition was 43.6%.

For the compound `OCC1OC(n2cnc3c(NCc4ccccc4O)ncnc32)C(O)C1O` (stereo unspecified), the inhibition was 45.3%.

For the compound `CCOc1cc(/C=C(/C#N)c2ccc(Cl)cc2)cc(Cl)c1OCC(=O)O`, the inhibition was 29.6%.

`O=C(NCc1ccco1)c1ccc2c(c1)N(Cc1ccccc1)CCS2`: the inhibition is 3.44%.

Consider `CCn1c(C)cc(C(=O)COC(=O)c2ccccc2[N+](=O)[O-])c1C`, for which the inhibition is 86.8% (active).

Take `O=C(N/N=C/c1cc(Cl)ccc1O)C(=O)Nc1ccccc1OC(F)(F)C(F)F`: the inhibition is 37.7%.

Take `CCC(C)(C)c1ccc(OCCCC[n+]2cccc(C)c2C)c(C(C)(C)CC)c1`: the inhibition is 43.5%.

In the case of `CC(C)(C)c1ccc(Oc2ccc(N)cc2)cc1`, the inhibition was 52.4% (active).

For the compound `COc1ccccc1C(=O)Nc1nc2ccccc2s1`, the inhibition is 56.6% (active).

In the case of `COc1cccc(/C=N/NC(=O)c2c(C)nc3ccc(Cl)cn23)c1O`, the inhibition was 75.2% (active).

In the case of `C=CCn1c(C)cc(C2=NNC(=NCC)SC2)c1C`, the inhibition is 74.7% (active).

Consider `COc1cccc(Cn2c(NCc3cccnc3)nc3c2c(=O)n(C)c(=O)n3C)c1`, for which the inhibition is 58.1% (active).

Usually inhibition stands for the percentage by which the read-out fell short of the control.
